Columns and labels:
[1] = tested on: Tyrosine-protein kinase ABL1 (Homo sapiens), P00519 [T315I]; conditions: at 1 µM
[2] = tested on: Tyrosine-protein kinase ABL1 (Homo sapiens), P00519 [Y253F]; conditions: at 0.1 µM
[3] = tested on: Tyrosine-protein kinase ABL1 (Homo sapiens), P00519 [Y253F]; conditions: at 1 µM
[4] = molecular target: Tyrosine-protein kinase ABL1 (Homo sapiens) (UniProt P00519); conditions: at 0.1 µM
[5] = molecular target: Tyrosine-protein kinase ABL1 (Homo sapiens) (UniProt P00519); conditions: at 1 µM
[6] = molecular target: ALK tyrosine kinase receptor (Homo sapiens) (UniProt Q9UM73); conditions: at 0.1 µM
[7] = molecular target: ALK tyrosine kinase receptor (Homo sapiens) (UniProt Q9UM73); conditions: at 1 µM
[8] = molecular target: Tyrosine-protein kinase ABL2 (Homo sapiens) (UniProt P42684); conditions: at 0.1 µM
[9] = molecular target: Tyrosine-protein kinase ABL2 (Homo sapiens) (UniProt P42684); conditions: at 1 µM
[10] = molecular target: Tyrosine-protein kinase receptor UFO (Homo sapiens) (UniProt P30530); conditions: at 0.1 µM
[11] = molecular target: Tyrosine-protein kinase receptor UFO (Homo sapiens) (UniProt P30530); conditions: at 1 µM
[12] = molecular target: Tyrosine-protein kinase Blk (Homo sapiens) (UniProt P51451); conditions: at 0.1 µM
[13] = molecular target: Tyrosine-protein kinase Blk (Homo sapiens) (UniProt P51451); conditions: at 1 µM
[14] = molecular target: T1, Cytoplasmic tyrosine-protein kinase BMX (Homo sapiens) (UniProt P51813); conditions: at 0.1 µM
T1 sequence (whole entry): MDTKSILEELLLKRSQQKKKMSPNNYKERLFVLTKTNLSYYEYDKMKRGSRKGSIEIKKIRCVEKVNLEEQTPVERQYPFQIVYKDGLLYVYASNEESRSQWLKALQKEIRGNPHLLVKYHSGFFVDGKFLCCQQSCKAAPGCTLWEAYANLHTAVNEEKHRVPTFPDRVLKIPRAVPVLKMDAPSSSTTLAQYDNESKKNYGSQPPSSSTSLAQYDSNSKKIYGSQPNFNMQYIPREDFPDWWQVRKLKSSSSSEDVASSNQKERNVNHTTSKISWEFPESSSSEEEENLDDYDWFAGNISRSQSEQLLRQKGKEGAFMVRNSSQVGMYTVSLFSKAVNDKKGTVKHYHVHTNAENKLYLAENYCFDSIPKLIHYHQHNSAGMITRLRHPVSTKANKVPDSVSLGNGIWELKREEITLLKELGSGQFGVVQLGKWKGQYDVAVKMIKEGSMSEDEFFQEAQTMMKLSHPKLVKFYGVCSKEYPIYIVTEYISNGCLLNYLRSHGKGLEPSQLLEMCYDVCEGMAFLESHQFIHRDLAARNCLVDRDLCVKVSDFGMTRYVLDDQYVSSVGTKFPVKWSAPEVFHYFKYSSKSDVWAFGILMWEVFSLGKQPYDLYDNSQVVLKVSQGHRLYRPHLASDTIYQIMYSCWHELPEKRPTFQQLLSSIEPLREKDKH

[15] = molecular target: T1, Cytoplasmic tyrosine-protein kinase BMX (Homo sapiens); conditions: at 1 µM
[16] = molecular target: Protein-tyrosine kinase 6 (Homo sapiens) (UniProt Q13882); conditions: at 0.1 µM
[17] = molecular target: Protein-tyrosine kinase 6 (Homo sapiens) (UniProt Q13882); conditions: at 1 µM
[18] = molecular target: Tyrosine-protein kinase BTK (Homo sapiens) (UniProt Q06187); conditions: at 0.1 µM
[19] = molecular target: Tyrosine-protein kinase BTK (Homo sapiens) (UniProt Q06187); conditions: at 1 µM
[20] = molecular target: Tyrosine-protein kinase CSK (Homo sapiens) (UniProt P41240); conditions: at 0.1 µM;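 further: value given is the averaged percent inhibition of CSK kinase activity, from the GSK PKIS kinase inhibitor set screening panel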
Sequence of Tyrosine-protein kinase CSK (Homo sapiens) (P41240 2-450 limits assumed): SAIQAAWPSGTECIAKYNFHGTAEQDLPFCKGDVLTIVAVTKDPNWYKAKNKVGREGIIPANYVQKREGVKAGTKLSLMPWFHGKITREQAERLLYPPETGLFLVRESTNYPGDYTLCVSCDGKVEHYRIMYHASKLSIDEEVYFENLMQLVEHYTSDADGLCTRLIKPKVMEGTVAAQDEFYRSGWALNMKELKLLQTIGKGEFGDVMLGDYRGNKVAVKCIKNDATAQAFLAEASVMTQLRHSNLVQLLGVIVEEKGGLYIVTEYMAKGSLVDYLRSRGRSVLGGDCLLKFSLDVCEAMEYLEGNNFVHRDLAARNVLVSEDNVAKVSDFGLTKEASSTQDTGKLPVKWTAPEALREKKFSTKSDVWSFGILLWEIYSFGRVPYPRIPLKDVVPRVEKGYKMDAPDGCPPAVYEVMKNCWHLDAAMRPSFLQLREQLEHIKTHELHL

Sequence of Tyrosine-protein kinase ABL2 (Homo sapiens) (P42684 whole entry): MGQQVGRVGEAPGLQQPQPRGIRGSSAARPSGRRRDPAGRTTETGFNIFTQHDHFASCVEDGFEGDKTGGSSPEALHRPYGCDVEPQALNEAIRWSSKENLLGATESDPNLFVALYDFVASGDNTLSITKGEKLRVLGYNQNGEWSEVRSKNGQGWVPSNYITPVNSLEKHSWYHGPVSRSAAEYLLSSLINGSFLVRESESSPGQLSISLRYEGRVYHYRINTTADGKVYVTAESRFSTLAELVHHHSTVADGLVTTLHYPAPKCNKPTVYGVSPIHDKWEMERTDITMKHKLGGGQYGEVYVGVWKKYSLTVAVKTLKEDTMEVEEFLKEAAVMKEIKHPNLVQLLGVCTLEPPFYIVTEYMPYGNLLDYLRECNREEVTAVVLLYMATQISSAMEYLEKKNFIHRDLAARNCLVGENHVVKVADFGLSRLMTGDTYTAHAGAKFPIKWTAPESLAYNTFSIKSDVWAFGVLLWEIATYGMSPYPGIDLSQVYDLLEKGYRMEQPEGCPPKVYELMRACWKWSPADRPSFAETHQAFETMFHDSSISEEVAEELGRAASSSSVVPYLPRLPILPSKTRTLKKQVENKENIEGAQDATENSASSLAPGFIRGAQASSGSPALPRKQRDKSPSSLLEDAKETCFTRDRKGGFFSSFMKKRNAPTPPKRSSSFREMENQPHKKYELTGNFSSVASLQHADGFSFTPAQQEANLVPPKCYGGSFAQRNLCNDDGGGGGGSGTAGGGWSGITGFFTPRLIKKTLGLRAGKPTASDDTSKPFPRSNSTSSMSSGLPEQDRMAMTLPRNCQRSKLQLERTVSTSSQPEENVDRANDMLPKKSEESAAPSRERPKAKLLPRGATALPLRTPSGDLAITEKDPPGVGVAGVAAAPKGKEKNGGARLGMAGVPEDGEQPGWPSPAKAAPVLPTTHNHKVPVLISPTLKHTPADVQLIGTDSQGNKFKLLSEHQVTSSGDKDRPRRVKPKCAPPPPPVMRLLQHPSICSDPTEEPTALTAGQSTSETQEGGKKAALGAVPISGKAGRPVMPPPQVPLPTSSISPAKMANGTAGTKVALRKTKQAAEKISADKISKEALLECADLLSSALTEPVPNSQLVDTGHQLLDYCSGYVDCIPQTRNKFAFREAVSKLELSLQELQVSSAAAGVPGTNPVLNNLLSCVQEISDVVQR
Sequence of Tyrosine-protein kinase receptor UFO (Homo sapiens) (P30530 whole entry): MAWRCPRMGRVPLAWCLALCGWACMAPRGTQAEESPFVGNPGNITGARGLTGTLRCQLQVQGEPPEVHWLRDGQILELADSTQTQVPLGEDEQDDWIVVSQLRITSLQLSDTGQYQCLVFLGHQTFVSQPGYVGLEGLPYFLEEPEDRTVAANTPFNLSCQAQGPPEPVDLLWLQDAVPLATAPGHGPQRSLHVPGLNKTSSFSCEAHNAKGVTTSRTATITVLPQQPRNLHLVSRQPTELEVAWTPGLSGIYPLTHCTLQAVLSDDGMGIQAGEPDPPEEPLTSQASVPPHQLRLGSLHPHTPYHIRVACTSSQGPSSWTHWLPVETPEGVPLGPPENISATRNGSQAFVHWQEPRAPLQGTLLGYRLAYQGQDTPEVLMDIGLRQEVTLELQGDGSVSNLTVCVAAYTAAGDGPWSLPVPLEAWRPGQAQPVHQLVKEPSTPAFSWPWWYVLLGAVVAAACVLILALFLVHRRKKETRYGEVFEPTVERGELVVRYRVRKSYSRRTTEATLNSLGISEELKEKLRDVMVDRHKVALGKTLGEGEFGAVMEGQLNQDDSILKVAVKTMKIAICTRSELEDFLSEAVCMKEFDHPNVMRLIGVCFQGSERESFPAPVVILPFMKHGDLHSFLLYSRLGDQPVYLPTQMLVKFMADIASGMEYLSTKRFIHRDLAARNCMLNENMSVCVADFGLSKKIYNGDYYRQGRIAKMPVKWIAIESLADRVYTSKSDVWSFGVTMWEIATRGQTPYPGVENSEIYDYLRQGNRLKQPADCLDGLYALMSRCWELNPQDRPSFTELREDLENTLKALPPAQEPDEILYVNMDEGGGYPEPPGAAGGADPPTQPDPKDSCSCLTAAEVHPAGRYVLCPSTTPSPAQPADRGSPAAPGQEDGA
Sequence of ALK tyrosine kinase receptor (Homo sapiens) (Q9UM73 19-1620 limits assumed): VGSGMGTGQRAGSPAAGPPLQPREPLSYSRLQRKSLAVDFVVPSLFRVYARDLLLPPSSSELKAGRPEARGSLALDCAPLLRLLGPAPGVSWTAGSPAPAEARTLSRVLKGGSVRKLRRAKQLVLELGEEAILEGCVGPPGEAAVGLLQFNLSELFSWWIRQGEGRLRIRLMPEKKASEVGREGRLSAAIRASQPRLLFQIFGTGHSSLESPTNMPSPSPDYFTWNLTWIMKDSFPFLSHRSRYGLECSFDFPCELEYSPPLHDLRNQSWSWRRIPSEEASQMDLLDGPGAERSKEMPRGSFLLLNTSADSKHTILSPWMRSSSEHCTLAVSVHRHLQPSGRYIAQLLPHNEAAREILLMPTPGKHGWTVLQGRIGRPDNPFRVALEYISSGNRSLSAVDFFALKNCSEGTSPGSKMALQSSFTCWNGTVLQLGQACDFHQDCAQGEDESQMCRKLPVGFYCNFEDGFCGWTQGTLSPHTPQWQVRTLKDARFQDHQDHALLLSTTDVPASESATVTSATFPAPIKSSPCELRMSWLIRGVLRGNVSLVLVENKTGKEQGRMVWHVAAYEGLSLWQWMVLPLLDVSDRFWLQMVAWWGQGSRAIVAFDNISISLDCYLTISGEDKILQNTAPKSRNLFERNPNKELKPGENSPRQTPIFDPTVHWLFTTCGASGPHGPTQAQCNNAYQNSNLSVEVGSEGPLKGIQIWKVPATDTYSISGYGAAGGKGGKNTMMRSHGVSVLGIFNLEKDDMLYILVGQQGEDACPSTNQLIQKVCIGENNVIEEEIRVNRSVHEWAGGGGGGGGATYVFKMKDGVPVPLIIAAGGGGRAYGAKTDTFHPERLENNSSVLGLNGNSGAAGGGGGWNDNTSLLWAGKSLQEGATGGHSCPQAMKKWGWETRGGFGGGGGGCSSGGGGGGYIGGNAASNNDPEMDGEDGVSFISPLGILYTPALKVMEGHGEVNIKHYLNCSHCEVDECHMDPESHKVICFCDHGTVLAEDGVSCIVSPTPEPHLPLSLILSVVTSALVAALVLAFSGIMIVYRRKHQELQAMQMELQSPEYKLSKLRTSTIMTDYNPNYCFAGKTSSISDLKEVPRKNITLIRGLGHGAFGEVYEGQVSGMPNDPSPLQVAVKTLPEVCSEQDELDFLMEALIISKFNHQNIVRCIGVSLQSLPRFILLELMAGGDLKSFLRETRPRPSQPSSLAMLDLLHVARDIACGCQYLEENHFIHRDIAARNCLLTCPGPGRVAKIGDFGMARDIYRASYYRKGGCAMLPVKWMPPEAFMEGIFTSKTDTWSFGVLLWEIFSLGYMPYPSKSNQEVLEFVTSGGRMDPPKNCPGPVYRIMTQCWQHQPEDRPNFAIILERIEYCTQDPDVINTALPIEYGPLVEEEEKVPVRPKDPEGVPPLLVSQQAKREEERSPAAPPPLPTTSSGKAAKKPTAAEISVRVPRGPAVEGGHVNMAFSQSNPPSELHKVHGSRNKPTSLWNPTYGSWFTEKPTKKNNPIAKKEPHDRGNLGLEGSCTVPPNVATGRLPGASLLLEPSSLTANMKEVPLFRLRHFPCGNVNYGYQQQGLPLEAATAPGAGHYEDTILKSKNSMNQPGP
Sequence of Tyrosine-protein kinase Blk (Homo sapiens) (P51451 2-505 limits assumed): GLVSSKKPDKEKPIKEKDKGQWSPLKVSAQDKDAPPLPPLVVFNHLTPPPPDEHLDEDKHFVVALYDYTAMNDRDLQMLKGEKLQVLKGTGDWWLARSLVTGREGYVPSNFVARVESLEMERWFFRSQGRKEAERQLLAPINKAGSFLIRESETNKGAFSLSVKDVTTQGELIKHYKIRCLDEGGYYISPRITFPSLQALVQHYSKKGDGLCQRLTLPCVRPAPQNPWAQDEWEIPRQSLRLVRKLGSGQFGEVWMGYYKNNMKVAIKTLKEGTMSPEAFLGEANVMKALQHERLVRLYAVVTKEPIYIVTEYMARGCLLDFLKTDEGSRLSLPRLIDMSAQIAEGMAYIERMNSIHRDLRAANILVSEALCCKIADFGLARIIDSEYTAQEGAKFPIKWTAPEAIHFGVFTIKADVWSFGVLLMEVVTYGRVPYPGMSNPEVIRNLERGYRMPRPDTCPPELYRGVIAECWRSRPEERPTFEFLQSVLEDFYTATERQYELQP
Sequence of Protein-tyrosine kinase 6 (Homo sapiens) (Q13882 whole entry, looked up): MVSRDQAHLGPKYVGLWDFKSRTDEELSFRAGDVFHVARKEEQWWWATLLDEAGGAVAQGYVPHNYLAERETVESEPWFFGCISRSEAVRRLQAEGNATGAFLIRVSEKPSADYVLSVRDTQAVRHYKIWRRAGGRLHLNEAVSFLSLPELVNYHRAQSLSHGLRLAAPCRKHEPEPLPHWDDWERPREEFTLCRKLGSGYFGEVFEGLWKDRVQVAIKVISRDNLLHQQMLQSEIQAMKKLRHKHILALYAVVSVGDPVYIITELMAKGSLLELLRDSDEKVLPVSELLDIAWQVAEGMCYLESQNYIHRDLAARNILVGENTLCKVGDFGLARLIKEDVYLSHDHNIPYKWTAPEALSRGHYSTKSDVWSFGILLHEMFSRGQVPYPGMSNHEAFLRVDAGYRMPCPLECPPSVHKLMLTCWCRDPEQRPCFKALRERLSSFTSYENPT

SMILES	inhibition [1] [%]	inhibition [2] [%]	inhibition [3] [%]	inhibition [4] [%]	inhibition [5] [%]	inhibition [6] [%]	inhibition [7] [%]	inhibition [8] [%]	inhibition [9] [%]	inhibition [10] [%]	inhibition [11] [%]	inhibition [12] [%]	inhibition [13] [%]	inhibition [14] [%]	inhibition [15] [%]	inhibition [16] [%]	inhibition [17] [%]	inhibition [18] [%]	inhibition [19] [%]	inhibition [20] [%]
COc1cccc(-n2ncc3c(N/N=C/c4ccc(S(C)(=O)=O)cc4)ncnc32)c1	87	86.2	94.7	62	73	-3.22	-1.6	45.4	61.7	-1.8	1.34	7.91	38.4	10.1	30.7	6.33	26.8	-4.35	-3.39	5.8
COC(=O)c1ccc2c(c1)C(=Cc1cc(Br)c(O)c(Br)c1)C(=O)N2	2.87	2.56	15.9	7.83	21.2	5.2	15	5.66	15.4	-5.02	-4.28	3.19	11.6	3.04	7.64	2.4	6.95	-1.29	0.81	-0.27
COc1cccc(-n2ncc3c(N/N=C/c4ccc(C)cc4)ncnc32)c1	23.2	31.8	76.1	13	62.1	12.4	22.3	64.2	40.5	-3.91	-6.6	3.17	7.15	5.21	10.6	3.4	5.43	-0.28	0.44	2.91
Cc1cc(Cl)cc2c1NC(=O)C2=NNc1ccc(S(N)(=O)=O)cc1	4.99	3.5	6.19	2.11	7.99	0.72	1.88	3.13	7.59	-3.23	-2.47	1.98	1.63	3.4	2.55	-0.72	1.77	2.48	0.33	-0.78
FC(F)(F)c1ccc(-c2nn3ncccc3c2-c2ccnc(Nc3ccc4c(c3)OCCO4)n2)cc1	9.38	0.98	7.07	5.3	13.7	-1.39	1.59	5.58	9.47	8.69	7.56	3.74	15.7	2.61	0.4	-0.58	12	0.26	7.22	-0.13
N#Cc1c(NC(=O)c2ccccc2F)sc2c1CCCC2	0.12	-0.24	0.05	0.07	1.47	-1.14	1.02	-0.22	1.82	1.78	2.38	-0.71	0.42	-1.17	-1.62	0.56	-1.93	0.32	-0.23	-1.65
COc1ccc(-c2nn3ncccc3c2-c2ccnc(Nc3cccc(C(F)(F)F)c3)n2)cc1	5.9	1.53	5.56	5.5	4	3.3	5.15	2.28	6.55	-4.48	-2.69	2.61	7.74	2.37	-4.27	2.5	17.9	0.09	1.7	2.1
Cc1ccc(O)cc1Nc1ccnc2ccc(S(C)(=O)=O)cc12	18.4	94.9	96.8	81.3	85.5	2.56	8.35	80.8	–	-7.59	–	42.8	91.4	76.5	93.2	95.3	103	63.8	77.3	70.3
C[C@@H](Oc1cc(-n2cnc3ccc(OC[C@@H](O)CO)cc32)sc1C(N)=O)c1ccccc1Cl	12.4	-0.46	10.3	-0.45	11.7	-0.7	4.65	0.97	7.64	2.21	3.2	-0.24	3.09	4.05	0.31	–	-0.38	-0.29	-0.5	-0.73
c1ccc(Cc2nc3ccc(Nc4ncnc5ccccc45)cc3[nH]2)cc1	4.4	5.92	6.3	4.49	11.3	1.23	5.36	2.8	9.97	-5.03	-3.16	2.78	7.6	5.75	5.59	5.48	5.84	0.25	1.7	8.17
NS(=O)(=O)c1ccc(Nc2cc(-c3cccc(O)c3)n[nH]2)cc1	7.24	6.94	11.8	5.23	11.4	3.58	7.98	5.93	6.81	–	-5.6	3.31	6.67	-0.08	4.72	4.78	6.34	-0.39	0.41	4.63
NS(=O)(=O)c1ccc(N/N=C2\C(=O)Nc3ccc(Cl)cc32)cc1	11.8	1.42	11.1	2.16	10.6	1.16	5.53	5.17	11.6	-1.64	-3.81	2.51	6.13	-0.25	4.68	2.27	5.96	0.31	0.56	4.9
CN(C)C(=O)O[C@@H]1CN[C@@H](C#Cc2cc3ncnc(Nc4ccc(OCc5cccc(F)c5)c(Cl)c4)c3s2)C1	-0.07	1.53	3.44	1.35	6.2	1.27	1.3	1.71	8.08	-0.96	2.48	2.22	3.83	1.11	3.41	-0.15	2.41	-0.22	1.84	-1.53
COC(=O)Nc1nc2cc(Oc3ccc(NC(=O)Nc4cccc(Br)c4)cc3)ccc2[nH]1	44.6	7.87	16.5	6.66	19	2.06	3.65	16.1	34.4	-0.21	9.52	3.1	2.8	2.76	1.32	3.81	4.63	1.15	0.55	7.57
NC(=O)c1cccc(Nc2nccc(Nc3cccc(F)c3)n2)c1	17.1	12.8	63.8	11.6	55.6	0.23	10.1	11.5	51.9	-1.82	-2.93	0.38	13.8	4.88	37.9	4.3	36.2	0.63	7.3	0.49
CCOc1nccc2c1nc(-c1nonc1N)n2CC	6.12	1.56	6.81	4.96	14.6	2.69	5.24	3.48	11.2	0.71	-0.05	3.42	2.55	1.6	1.81	0.8	2.85	1.49	2.44	3.08
CCS(=O)(=O)c1ccc(OC)c(Nc2ncc(-c3cccc(OC)c3)o2)c1	26.5	48.5	86.3	29.8	77.7	2.9	8.1	27.3	72.6	-3.48	-1.98	10.4	64.3	-2.1	25.9	6.68	40.7	3.67	21.6	-0.51

Source: ChEMBL document CHEMBL1961873, “Compounds: GSK PKIS; Assays: Nanosyn kinase panel” (2012)
